# From PubChem BioAssay (EPA / NIEHS)
# Where “and” joins values, the source holds several entries; their conditions need not be identical. Identical values can stand only once. Results filed as inconclusive are left out. A structure can be active in one record and inactive in another. Calls of active or inactive are those of the source. How the source made its calls, unless noted: active means hit-call score of the fitted dose curve at least 0.9, where 1 is the maximum; inactive means score below 0.9.
# Legend:
# [1] = CEETOX_H295R_MTT_cell_viability: Viability Assessment in the CeeTox HT-H295R MTT Assay (AID 2283718);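 on AC50: curve fitted both ways so AC50 may mark viability loss or gain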
# In short: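 H295R cells prestimulated 48 h with 10 uM forskolin, then exposed 48 h to test chemical (0.1% DMSO final). Viability by MTT (0.5 mg/ml, 4 h, 37 C), absorbance 570/650 nm; percent change versus DMSO, bidirectional fit.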
# [2] = STM_H9_OrnCyssISnorm_ratio: Stemina devTOX quickPredict H9 human embryonic stem cell (hESC)-based Assay for Ornithine (ORN):Cystine (CYSS) Ratio (AID 2283714; active means hit-call score of the fitted dose curve at least 0.9, where 1 is the maximum)
# In short: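 Undifferentiated H9 hESCs were exposed to compound for 72h with media and chemical replaced every 24h. Final 24-h conditioned media were deproteinized and analysed by UPLC-HRMS. ORN and CYSS peak areas were normalized to C13 internal standards and the ratio taken versus 0.1% DMSO.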
# [3] = target: Luciferin 4-monooxygenase (Photinus pyralis) (UniProt P08659); assay: CCTE_Simmons_QuantiLum_inhib_2: CCTE's Firefly Luciferase Inhibition Assay, Simmons Lab (AID 2283767; active means hit-call score of the fitted dose curve at least 0.9, where 1 is the maximum)
# In short: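 Luminescence loss relative to DMSO vehicle defines inhibition; detection reagent containing 150 uM D-luciferin and 147 uM dATP (final, pH 7.8) is injected immediately before each read. Enzyme is preincubated with an 8-point titration (5 nM–87.5 uM final) for 30 min at 37C.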
# [4] = Tanguay_ZF_120hpf_TR_legacy: (Legacy) Oregon State University Tanguay Lab 120 Hour Post-fertilization zebrafish Assay for Touch Response (AID 2283667; active means hit-call score of the fitted dose curve at least 0.9, where 1 is the maximum)
# In short: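 Tropical 5D wild-type zebrafish embryos were exposed statically in sealed, foil-covered plates at 28C until 120 hpf, with 0.64% (vol/vol) final DMSO. Touch response was scored as present or absent; embryos that died were not scored.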
# [5] = Tanguay_ZF_120hpf_ActivityScore_legacy: (Legacy) Oregon State University Tanguay Lab 120 Hour Post-fertilization zebrafish Assay Score for Activity (AID 2283742; active means hit-call score of the fitted dose curve at least 0.9, where 1 is the maximum;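 on AC50: static exposure from 6 hpf until 120 hpf at 28 °C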)
# In short: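 Tropical 5D wild-type zebrafish embryos, dechorionated with pronase at 4 hpf, were exposed singly from 6 hpf to 120 hpf statically at 28C in 0.64% DMSO. Malformations and mortality were scored as binary by brightfield, with the activity score combining 18 morphology components.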
# [6] = CCTE_Padilla_ZF_144hpf_TERATOSCORE: (Legacy) CCTE's 144 Hour Post-fertilization zebrafish Assay Teratoscore, Padilla Lab (AID 2283679);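 further: zebrafish embryos with chorions exposed by immersion from 6-8 hpf to 5 dpf with daily renewal; teratogenicity score from eye scoring of death hatching and malformations at 144 hpf; higher score means more developmental defects relative to DMSO baseline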
# In short: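 Larvae scored by eye at 144 hpf for death, hatching and malformations after a day in clean Hanks'. Before that, daily-renewed exposure at 80 uM (0.4% DMSO, 26C) from roughly 6-8 hpf through 5 dpf, 4 embryos per chemical.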
# [7] = tested on: zebrafish Androgen Receptor (AR), gene 100005148; assay: ATG_zfAR_XSP1: Attagene TRANS-FACTORIAL Multi-Species (XSP1) HepG2 Assay for zebrafish Androgen Receptor (AR) (AID 2283771; active means hit-call score of the fitted dose curve at least 0.9, where 1 is the maximum)
# In short: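 HepG2 cells were transiently transfected with a zebrafish AR-GAL4 reporter system and partially stimulated with 3 nM 6-alpha-fluorotestosterone. Reporter mRNA was measured after 24 h dosing by RT-PCR with capillary electrophoresis, and gain-of-signal was fitted relative to DMSO.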
# [8] = target: zebrafish Estrogen Receptor (ESR1), esr1 (gene 259252) (UniProt P57717); assay: ATG_zfER1_XSP1: Attagene TRANS-FACTORIAL Multi-Species (XSP1) HepG2 Assay for zebrafish Estrogen Receptor (ESR1) (AID 2283772; active means hit-call score of the fitted dose curve at least 0.9, where 1 is the maximum)
# In short: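 HepG2 cells transiently transfected with a GAL4-UAS reporter and chimeric zebrafish ER-Gal4, dosed 24 h with 3 nM 6-alpha-fluorotestosterone present. Reporter mRNA measured by RT-PCR and capillary electrophoresis; gain of signal versus DMSO.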
# [9] = STM_H9_OrnithineISnorm_perc: Stemina devTOX quickPredict H9 human embryonic stem cell (hESC)-based Assay for Ornithine (ORN) Metabolite Biomarker, Normalized (AID 2283712);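 further: ornithine released into spent medium during last day measured by mass spectrometry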
# In short: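 H9 human embryonic stem cells kept pluripotent receive test chemical over 72 h, refreshed daily by media exchange. Media from the closing 24 h is deproteinized and analysed by UPLC-HRMS on an amide column; ornithine signal is scaled to labelled standard and vehicle.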
# [10] = STM_H9_CystineISnorm_perc: Stemina devTOX quickPredict H9 human embryonic stem cell (hESC)-based Assay for Cystine (CYSS) Metabolite Biomarker, Normalized (AID 2283713)
# In short: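 H9 hESC, pluripotent; compound 72h, re-dosed q24h with medium change. Last-24h medium → 40% acetonitrile deproteinization → UPLC-HRMS. CYSS area / C13-CYSS standard, then % of 0.1% DMSO median.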
# Chain of Luciferin 4-monooxygenase (Photinus pyralis) (P08659 whole entry, looked up): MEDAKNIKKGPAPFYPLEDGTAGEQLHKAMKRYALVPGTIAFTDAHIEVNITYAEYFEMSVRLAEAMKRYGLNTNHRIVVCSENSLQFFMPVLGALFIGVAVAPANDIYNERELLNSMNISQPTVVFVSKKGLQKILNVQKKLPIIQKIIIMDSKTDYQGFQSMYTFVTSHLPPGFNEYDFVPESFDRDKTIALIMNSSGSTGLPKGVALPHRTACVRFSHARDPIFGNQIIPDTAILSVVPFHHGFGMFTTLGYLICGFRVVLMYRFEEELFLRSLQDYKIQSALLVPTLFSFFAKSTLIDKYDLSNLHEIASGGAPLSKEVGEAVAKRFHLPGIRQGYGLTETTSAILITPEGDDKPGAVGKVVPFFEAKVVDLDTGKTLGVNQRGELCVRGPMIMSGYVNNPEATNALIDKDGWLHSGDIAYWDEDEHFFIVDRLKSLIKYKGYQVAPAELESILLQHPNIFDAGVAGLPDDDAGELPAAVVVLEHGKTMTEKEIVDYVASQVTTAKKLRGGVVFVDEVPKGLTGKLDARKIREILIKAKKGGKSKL
# Chain of zebrafish Estrogen Receptor (ESR1), esr1 (gene 259252) (P57717 whole entry, looked up, the tested form may be a part): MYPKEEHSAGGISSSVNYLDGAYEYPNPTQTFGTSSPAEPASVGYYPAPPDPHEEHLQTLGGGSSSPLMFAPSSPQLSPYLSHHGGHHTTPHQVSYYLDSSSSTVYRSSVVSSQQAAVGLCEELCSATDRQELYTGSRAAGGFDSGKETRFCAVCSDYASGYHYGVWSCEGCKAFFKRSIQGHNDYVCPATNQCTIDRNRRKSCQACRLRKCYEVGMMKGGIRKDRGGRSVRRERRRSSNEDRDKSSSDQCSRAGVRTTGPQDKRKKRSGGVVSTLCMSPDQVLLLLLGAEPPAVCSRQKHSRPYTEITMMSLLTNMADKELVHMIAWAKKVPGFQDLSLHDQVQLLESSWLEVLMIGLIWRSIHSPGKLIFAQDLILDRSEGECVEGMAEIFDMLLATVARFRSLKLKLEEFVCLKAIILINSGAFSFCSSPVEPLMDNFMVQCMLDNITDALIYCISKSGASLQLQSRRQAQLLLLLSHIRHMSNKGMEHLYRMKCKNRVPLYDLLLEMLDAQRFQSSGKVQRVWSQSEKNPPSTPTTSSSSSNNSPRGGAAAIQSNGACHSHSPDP
compound,measurement,setting,value
CCCCCCCCCCCCN1CCOCC1,outcome,[1],inactive
CC(=O)OC/C=C(C)/C=C/C=C(C)/C=C/C1=C(C)CCCC1(C)C,AC50,[2],78.1 µM (active)
same,AC50,[1],73.7 µM (active)
same,outcome,[3],inactive
CCCCOCCOCCO,outcome,[4],inactive
same,outcome,[5],inactive
CC/C(=C(\c1ccccc1)c1ccc(OCCN(C)C)cc1)c1ccccc1,outcome,[4],inactive
same,AC50,[6],1.43 µM (active) and 1.58 µM (active)
same,outcome,[1],inactive
same,AC50,[5],31.1 µM (active)
same,outcome,[5],inactive
same,outcome,[3],inactive
same,outcome,[7],inactive
same,outcome,[8],inactive
O=C1CCCCCCCCCCCC(=O)OCCO1,AC50,[2],13.2 µM (active)
CCCCCC(=O)O[C@]1(C(C)=O)CC[C@H]2[C@@H]3CCC4=CC(=O)CC[C@]4(C)[C@H]3CC[C@@]21C,AC50,[1],13.4 µM (active)
c1coc(CNc2ncnc3nc[nH]c23)c1,outcome,[1],inactive
c1ccc(OCCOc2ccccc2)cc1,outcome,[1],inactive
CCCCN(CCO)CCO,outcome,[2],inactive
COc1ccc2[nH]cc(CCNC(C)=O)c2c1,outcome,[1],inactive
COc1cc(OC)c2ccc(=O)oc2c1,outcome,[1],inactive
OCC=Cc1ccccc1,outcome,[1],inactive
CC(=O)C1=C(C)[C@@H]2C[C@@]3(C1)[C@H](C)CC[C@H]3C2(C)C,outcome,[2],inactive
same,AC50,[1],50 µM (active)
O=C(c1ccc(OCCN2CCCCC2)cc1)c1c(-c2ccc(O)cc2)sc2cc(O)ccc12,AC50,[6],86.8 µM (active)
same,outcome,[1],inactive
same,outcome,[5],inactive
same,outcome,[3],inactive
COC(=O)c1cccc(C(=O)OC)c1,outcome,[1],inactive
CC(=N[Si](C)(C)C)O[Si](C)(C)C,outcome,[1],inactive
CC=CC(=O)C1=C(C)C=CCC1(C)C,outcome,[1],inactive
OCCCO,outcome,[1],inactive
COC(=O)c1ccc(C(=O)OC)cc1,AC50,[6],4.57 µM (active)
same,outcome,[9],inactive
same,outcome,[10],inactive
same,outcome,[2],inactive
same,outcome,[1],inactive
same,AC50,[5],77.4 µM (active)
C=C(C)C(N)=O,outcome,[4],inactive
same,outcome,[5],inactive
C#C[C@]1(O)CC[C@H]2[C@@H]3CCc4cc(O)ccc4[C@H]3CC[C@@]21C,outcome,[4],inactive
same,AC50,[6],5.77 µM (active)
same,outcome,[1],inactive
same,outcome,[5],inactive
same,outcome,[3],inactive
same,AC50,[8],0.000281 µM (active)
C[C@]12CC[C@@H]3c4ccc(O)cc4CC[C@H]3[C@@H]1CC[C@@H]2O,outcome,[4],inactive
same,AC50,[6],12 µM (active)
same,outcome,[1],inactive
same,outcome,[5],inactive
same,outcome,[3],inactive
CCCCCCCCCCOC(=O)c1ccccc1C(=O)OCCCCCCCC,outcome,[1],inactive
COC(=O)C(C)Oc1ccc(Oc2ncc(C(F)(F)F)cc2Cl)cc1 (stereo unspecified),outcome,[1],inactive
CCOC(=O)C=Cc1ccccc1,AC50,[2],24.8 µM (active)
O=C(O)c1ccccc1O,AC50,[10],1490 µM (active)
CC(=O)c1ccc2ccccc2c1,outcome,[1],inactive
